In PubChem BioAssay (NCI):
Compounds without any hit were thinned out: in the full panel of roughly 83,000, 20% have a hit.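 Cells were grown in 96-well plates and exposed to the test compound at a single concentration for 48 hours; results are reported as percent growth, with values below 10 considered active.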

Experiments:
Assay in all cases: NCI-60 one-dose screen, 48 h (100 = growth as untreated, 0 = no growth, -100 = all killed)
Settings in all cases: 10 µM unless noted
NCI-H23 lung = system: NCI-H23 lung
NCI-H226 lung = system: NCI-H226 lung
NCI-H322M lung = system: NCI-H322M lung
HOP-62 NSCLC = system: HOP-62 NSCLC
NCI-H460 lung = system: NCI-H460 lung
HOP-92 NSCLC = system: HOP-92 NSCLC
NCI-H522 lung = system: NCI-H522 lung
A549/ATCC NSCLC = system: A549/ATCC NSCLC
786-0 renal = system: 786-0 renal
COLO 205 colon = system: COLO 205 colon
DU-145 prostate = system: DU-145 prostate
K-562 leukemia = system: K-562 leukemia
MALME-3M melanoma = system: MALME-3M melanoma
MDA-MB-231 breast = system: MDA-MB-231 breast
RXF 393 renal = system: RXF 393 renal
SF-268 CNS = system: SF-268 CNS
SF-295 CNS = system: SF-295 CNS
SF-539 CNS = system: SF-539 CNS
UACC-257 melanoma = system: UACC-257 melanoma
M14 melanoma = system: M14 melanoma

Measured: growth

Nc1nc(Cl)cc(=O)n1Cc1ccccc1
inactive: NCI-H23 lung 88.1% | NCI-H226 lung 87.6% | NCI-H322M lung 89.6% | HOP-62 NSCLC 97.8% | NCI-H460 lung 105% | HOP-92 NSCLC 88.3% | NCI-H522 lung 86.7% | A549/ATCC NSCLC 94.6% | 786-0 renal 101% | COLO 205 colon 114% | DU-145 prostate 98.9% | K-562 leukemia 106% | MALME-3M melanoma 93.2% | MDA-MB-231 breast 92% | RXF 393 renal 101% | SF-268 CNS 103% | SF-295 CNS 95.5% | SF-539 CNS 96.2% | UACC-257 melanoma 93.1% | M14 melanoma 93.3%

Nc1ccccc1-c1cc2c(c3c1[nH]c1ccccc13)CCCCC2
inactive: NCI-H23 lung 90.5% | NCI-H226 lung 117% | NCI-H322M lung 99% | HOP-62 NSCLC 105% | NCI-H460 lung 97.2% | HOP-92 NSCLC 105% | NCI-H522 lung 84.8% | A549/ATCC NSCLC 95.8% | 786-0 renal 89.3% | COLO 205 colon 101% | DU-145 prostate 102% | K-562 leukemia 98% | MALME-3M melanoma 117% | MDA-MB-231 breast 90.3% | RXF 393 renal 113% | SF-268 CNS 97.2% | SF-295 CNS 103% | SF-539 CNS 116% | UACC-257 melanoma 105% | M14 melanoma 92.5%

COc1ccc(/C=N/Nc2cc(=O)[nH]c3ccc(C)cc23)cc1
inactive: NCI-H23 lung 70% | NCI-H226 lung 81.5% | NCI-H322M lung 86.8% | HOP-62 NSCLC 86.3% | NCI-H460 lung 103% | HOP-92 NSCLC 88% | NCI-H522 lung 75.2% | A549/ATCC NSCLC 91.3% | 786-0 renal 105% | COLO 205 colon 106% | DU-145 prostate 105% | K-562 leukemia 79.5% | MALME-3M melanoma 114% | MDA-MB-231 breast 126% | RXF 393 renal 95.4% | SF-268 CNS 115% | SF-295 CNS 96.2% | SF-539 CNS 101% | UACC-257 melanoma 105% | M14 melanoma 86.3%

Cc1nc(S(=O)(=O)c2ccccc2)c(S(=O)(=O)Cc2ccc([N+](=O)[O-])cc2)o1
inactive: NCI-H23 lung 103% | NCI-H226 lung 88% | NCI-H322M lung 100% | HOP-62 NSCLC 88.4% | NCI-H460 lung 98.5% | HOP-92 NSCLC 83.1% | NCI-H522 lung 68.8% | A549/ATCC NSCLC 97.6% | 786-0 renal 89.1% | COLO 205 colon 112% | DU-145 prostate 91.3% | K-562 leukemia 80.1% | MALME-3M melanoma 95.2% | MDA-MB-231 breast 98.1% | RXF 393 renal 93.2% | SF-268 CNS 89.2% | SF-295 CNS 114% | SF-539 CNS 104% | UACC-257 melanoma 85.4% | M14 melanoma 86.3%

Cc1ccc(-c2nc(N3CCN(CC(=O)Nc4ccc(Cl)c(C(F)(F)F)c4)CC3)c3ccccc3n2)cc1
inactive: NCI-H23 lung 92.5% | NCI-H226 lung 90.3% | NCI-H322M lung 87.3% | HOP-62 NSCLC 98.6% | NCI-H460 lung 92.7% | HOP-92 NSCLC 96.5% | NCI-H522 lung 81.6% | A549/ATCC NSCLC 75.8% | 786-0 renal 91.1% | COLO 205 colon 86.3% | DU-145 prostate 105% | K-562 leukemia 69% | MALME-3M melanoma 106% | MDA-MB-231 breast 90.7% | RXF 393 renal 80.5% | SF-268 CNS 81.6% | SF-295 CNS 104% | SF-539 CNS 95.9% | UACC-257 melanoma 94.5% | M14 melanoma 95.7%

C[C@H](C(=O)Nc1ccc(S(N)(=O)=O)cc1)S(=O)(=O)c1ccccc1
inactive: NCI-H23 lung 94.3% | NCI-H226 lung 98% | NCI-H322M lung 108% | HOP-62 NSCLC 87.6% | NCI-H460 lung 108% | HOP-92 NSCLC 94% | NCI-H522 lung 90.7% | A549/ATCC NSCLC 102% | 786-0 renal 101% | COLO 205 colon 107% | DU-145 prostate 108% | K-562 leukemia 106% | MALME-3M melanoma 101% | MDA-MB-231 breast 114% | RXF 393 renal 88.1% | SF-268 CNS 102% | SF-295 CNS 94.6% | SF-539 CNS 102% | UACC-257 melanoma 103% | M14 melanoma 104%

O=C1c2cccc3cccc(c23)C(=O)N1N1C(=O)c2cccc3c(NC4CCCCC4)ccc(c23)C1=O
inactive: NCI-H23 lung 90.4% | NCI-H226 lung 94% | NCI-H322M lung 96.4% | HOP-62 NSCLC 92.6% | NCI-H460 lung 98.8% | HOP-92 NSCLC 79.9% | NCI-H522 lung 88.1% | A549/ATCC NSCLC 94.4% | 786-0 renal 105% | COLO 205 colon 103% | DU-145 prostate 106% | K-562 leukemia 87.1% | MALME-3M melanoma 90.8% | MDA-MB-231 breast 75.6% | RXF 393 renal 92.9% | SF-268 CNS 93.6% | SF-295 CNS 95.3% | SF-539 CNS 94.2% | UACC-257 melanoma 100% | M14 melanoma 96.2%

COc1cccc(OC)c1C(=O)N[C@@H]1C(=O)N2[C@@H]1SC(C)(C)[C@@H]2C(=O)O
inactive: NCI-H23 lung 103% | NCI-H226 lung 107% | NCI-H322M lung 95.6% | HOP-62 NSCLC 103% | NCI-H460 lung 112% | HOP-92 NSCLC 44.9% | NCI-H522 lung 88.7% | A549/ATCC NSCLC 105% | 786-0 renal 95.6% | COLO 205 colon 107% | DU-145 prostate 115% | K-562 leukemia 110% | MALME-3M melanoma 93.9% | MDA-MB-231 breast 102% | RXF 393 renal 125% | SF-268 CNS 109% | SF-295 CNS 105% | SF-539 CNS 108% | UACC-257 melanoma 103% | M14 melanoma 97.9%
